High-throughput results (PubChem BioAssay)
A selection: hits, their analogues and other compounds. The true share with any hit is near 27%.
CYP2C19 activ: cytochrome P450 2C19 (human) activation | activation factor at 5 µM | P33261 | recombinant CYP2C19, luciferin-H EGE luminescence; hits give high values; 0 = fully inhibited enzyme, 1 = untreated enzyme | AID 1025 | 96,000 tested, under 10 active;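 active = activation factor of at least 2 at 5 µM in the primary screen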
CYP2C9 inh: inhibitors of human CYP2C9; inhibition, % at 5 µM; hit rate 20% among 96,000; CYP2C9 Supersomes, luciferin-H conversion, luminescence; P11712;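 active = blocking of liver enzyme CYP2C9 beyond about 50% at 5 µM, limit read from the data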
Target sequence (P11712 whole entry, looked up): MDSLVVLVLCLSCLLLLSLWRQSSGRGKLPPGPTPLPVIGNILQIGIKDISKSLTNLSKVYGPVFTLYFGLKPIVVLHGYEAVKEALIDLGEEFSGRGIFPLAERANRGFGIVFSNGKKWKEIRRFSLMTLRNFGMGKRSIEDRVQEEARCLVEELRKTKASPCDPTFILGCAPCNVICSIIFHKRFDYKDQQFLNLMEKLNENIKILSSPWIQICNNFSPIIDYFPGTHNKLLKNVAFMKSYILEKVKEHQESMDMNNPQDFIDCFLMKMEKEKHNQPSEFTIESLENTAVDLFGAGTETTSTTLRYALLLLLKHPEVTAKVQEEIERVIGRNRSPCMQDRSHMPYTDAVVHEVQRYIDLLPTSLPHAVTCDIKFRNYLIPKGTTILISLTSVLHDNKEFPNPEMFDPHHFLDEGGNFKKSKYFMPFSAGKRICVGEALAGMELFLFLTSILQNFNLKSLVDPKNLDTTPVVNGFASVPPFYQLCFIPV
sEH act: increases human soluble epoxide hydrolase activity | purified human sEH enzymatic activity, activator screen | hit rate 0.04% among 91,000 | activation, % at 2 µM | P34913; in the data active = activation above about 37%
sEH inhibitor: soluble epoxide hydrolase (human) inhibition; P34913; inhibition, % at 2 µM; recombinant human sEH enzymatic activity assay; hit rate 0.34% among 91,000; in the data active = inhibition above about 80%
CYP2C19 inhib: blocks human cytochrome P450 2C19; P33261; CYP2C19 Supersomes, luciferin-H EGE luminescence, 30 min; inhibition, % at 5 µM; hit rate 21% among 96,000; AID 778;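 active = CYP2C19 inhibition above a set limit at 5 µM in the primary screen, cut at about 50% in these data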
CYP2C9 activ: activators of human CYP2C9; hit rate 1.4% among 96,000; P11712; recombinant CYP2C9, luciferin-H conversion, luminescence; hits give high values; factor 1 = untreated enzyme, 0 = blocked; activation factor at 5 µM;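 active = activation factor of 2 or more for CYP2C9 at a 5 µM dose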
Hits are given with their value; i = inactive; nt = not tested or not shown.

SMILES | CYP2C19 activ | CYP2C9 inh | sEH act | sEH inhibitor | CYP2C19 inhib | CYP2C9 activ
O=S(=O)(Nc1cccc2cccnc12)c1ccc(S(=O)(=O)N2CCCC2)cc1 | i | i | i | i | i | i
O=C(Nc1ccc(F)cc1)c1cc(S(=O)(=O)N2CCCCC2)cs1 | i | i | i | i | i | i
O=C(c1cccs1)c1coc2ccc(O)c(CN3CCOCC3)c12 | i | 73.0 | i | i | 65.0 | i
Cc1c(-c2cccs2)[n+](=O)c2c(n1[O-])CCCCC2 | i | i | nt | nt | 59 | i
Cc1ccc(C(C#N)c2ccc(C(=O)c3ccc(F)cc3)cc2)cc1 (configuration not stated) | i | 60 | i | i | i | i
c1ccc(COc2ccc(OCCOCCn3cncn3)cc2)cc1 | i | i | i | i | i | i
Cc1onc(-c2ccccc2Cl)c1-c1nc(-c2ccncc2)no1 | i | 88 | i | i | 99 | i
COc1ccc(C(=O)c2coc3ccc(O)c(CN4CCCC4)c23)cc1 | i | i | i | i | i | i
CCOC(=O)N1CCC(c2cc(=O)n3[nH]c(-c4ccccc4)cc3n2)CC1 | i | 66.3 | nt | nt | i | i
Cc1cccc(OCCCCCn2ccnc2)c1C | i | 100 | i | i | 100 | i
Cc1occc1-c1nnc(SCC(=O)Nc2nc(-c3ccccc3)cs2)o1 | i | i | i | i | i | i
COc1ccccc1C(c1nnnn1C(C)(C)C)N1CCN(C(=O)c2ccco2)CC1 (configuration not stated) | i | i | i | i | i | i
COc1ccc(OC)c(C(=O)CSc2nc3c(c(=O)n(C)c(=O)n3C)n2C(C)C)c1 | i | 54 | i | i | i | i
Cc1cc2ncn(C(=O)c3c(-c4c(Cl)cccc4Cl)noc3C)c2cc1C | i | 69 | i | i | 72 | i
O=C(Nc1ccc(Cl)cc1C(=O)NCCN1CCOCC1)c1ccco1 | i | 68 | i | i | i | i
Clc1ccc2c(N3CCCC3)ccnc2c1 | i | i | i | i | i | i
C#CCN(C)CC/C=C1\c2ccccc2CSc2ccccc21 | nt | nt | i | i | nt | nt
Cc1cc(OCC(=O)Nc2ccc(N3CCN(C(=O)c4ccco4)CC3)cc2)cc(C)c1Cl | i | i | i | i | i | i
Cc1ccc(C(=O)CNc2ccc(Br)cc2)cc1 | i | i | i | i | 75.4 | i
CCN(CC)C(=O)CSc1nnc(-n2nc(C)cc2C)c2ccccc12 | i | i | nt | nt | i | i
COc1ccccc1NC(=O)Cc1csc(NC(=S)Nc2ccccc2)n1 | i | 66 | i | i | i | i
Cc1sc(NC(=O)CSc2nnc(COc3ccc(Cl)cc3)n2C)c(C#N)c1C | i | i | i | i | i | i
O=C(c1ccc(CS(=O)(=O)c2ccccc2)o1)N1CCN(c2ncccn2)CC1 | i | 63.5 | i | i | 54.5 | i
Cc1[nH]c2ccccc2c1Cc1nnc(SCCC#N)o1 | nt | nt | i | i | nt | nt
COc1ccc(Cl)cc1NC(=O)CC(C)c1ccccc1 (configuration not stated) | i | i | i | i | 85 | 4
SMILES | CYP2C19 activ | CYP2C9 inh | sEH act | sEH inhibitor | CYP2C19 inhib | CYP2C9 activ
COc1ccc(S(=O)(=O)N2CCN(C(=O)c3cnc(C)cn3)CC2)cc1 | i | i | i | i | 50.1 | i
CCn1c(SCC(=O)NCc2ccc(C)cc2)nnc1-c1ccncc1 | i | i | i | i | i | i
CCC(=O)N1CN(S(=O)(=O)c2ccc(C)cc2)CC1C (configuration not stated) | i | i | nt | nt | 53 | i
Cc1ccc(S(=O)(=O)N(C(=O)c2ccncc2)c2ccc(OC(=O)c3ccncc3)c3ccccc23)c(C)c1 | i | 99 | i | i | 97 | i
CC(C)OCCCNc1nc2c([nH]1)c(=O)n(C)c(=O)n2C | i | i | nt | nt | i | i
CC1CN(C2CCCCC2)c2nc3c(c(=O)[nH]c(=O)n3C)n2C1 (configuration not stated) | i | 56 | i | i | i | i
CCOC(=O)CN1C(=O)C(O)(C2CCc3ccccc3C2=O)c2ccccc21 (configuration not stated) | i | i | i | i | 73 | i
CCn1cc(SCC(N)=O)c2ccccc21 | i | i | nt | nt | i | i
Cc1cc(/C=N/n2cnnc2)c(C)n1-c1cccc(Cl)c1 | i | 95 | i | i | 99 | i
CC(=NC(C)C)C1=C(O)CCC1=O | i | i | nt | nt | i | i
CCOC(=O)CN1C(=O)C(O)(c2c(C)[nH]c3ccccc23)c2ccccc21 (configuration not stated) | i | 94 | i | i | 99 | i
Cc1cccc(N(CC(=O)NCc2ccc3c(c2)OCO3)C(=O)CCC(=O)Nc2ccccn2)c1C | i | 58.8 | i | i | 81.9 | i
Cc1ccccc1NS(=O)(=O)c1cc(C(=O)NCc2ccco2)ccc1C | i | 68.7 | i | i | i | i
O=C(CCS(=O)(=O)Cc1ccccc1)Nc1nc2c(s1)CCCC2 | i | i | i | i | i | i
CC1Cc2ccccc2N1C(=O)CSc1nc2c(c(=O)n(C)c(=O)n2C)n1Cc1ccccc1 (configuration not stated) | i | 95.6 | nt | nt | 76.3 | i
Cn1nnnc1SCc1ccc(F)cc1 | i | i | i | i | 55.8 | i
COCCCNC(=O)CN(c1cc(OC)ccc1OC)S(=O)(=O)c1ccccc1 | i | 59 | i | i | 56 | i
Cc1onc(-c2ccccc2Cl)c1C(=O)Nc1cc(=O)n(C)c(=O)n1C | nt | nt | i | i | nt | nt
COc1ccc2c(c1)sc1nc(-c3ccccc3)cn12 | i | 92.1 | nt | nt | 82.1 | i
c1ccc(-c2ccc(-c3nc(-c4cccnc4)no3)cc2)cc1 | i | i | nt | nt | i | i
N#CC1=C(N)NC(SCc2ccccc2)=C(C#N)C12CCCCC2 | i | 100 | i | i | 100 | i
CC1CCCCC1NC(=O)C1CCN(C(=O)c2sccc2-n2cccc2)CC1 (configuration not stated) | i | i | nt | nt | i | i
CCc1nnc(NC(=O)CSc2ncc(-c3ccccc3)n2C)s1 | i | i | i | i | i | i
O=C(CNC(=O)c1cccc(Br)c1)NCCc1nc2ccccc2[nH]1 | i | i | i | i | i | i
CCC(C)(C)n1nnnc1C(C(C)C)N1CCC(C(N)=O)CC1 (configuration not stated) | i | i | i | i | i | i
CCOC(=O)CC1=C(C(=O)OCC)C(c2ccc(C)o2)C(C#N)=C(N)O1 (configuration not stated) | i | i | i | i | 94 | i
CSc1nc(-c2ccco2)nn1C(=O)c1ccc(C)cc1 | i | i | nt | nt | i | i
CCOc1ccc(S(=O)(=O)N2CCN(C(=O)c3sccc3C)CC2)cc1 | i | i | i | i | 74.1 | i
CCc1nc(SCc2cc(Cl)ccc2OC)n[nH]1 | i | 52.5 | i | i | 94.5 | i
